D1 potentiator: potentiators of human D1 dopamine receptor | P21728 | HEK293 TREx D1 cells, calcium flux, dopamine EC20 potentiation | potentiation, % at 10 µM | 360,000 tested, 0.036% active | AID 504651; in the data active = potentiation above about 30%
Target sequence (P21728 whole entry, looked up): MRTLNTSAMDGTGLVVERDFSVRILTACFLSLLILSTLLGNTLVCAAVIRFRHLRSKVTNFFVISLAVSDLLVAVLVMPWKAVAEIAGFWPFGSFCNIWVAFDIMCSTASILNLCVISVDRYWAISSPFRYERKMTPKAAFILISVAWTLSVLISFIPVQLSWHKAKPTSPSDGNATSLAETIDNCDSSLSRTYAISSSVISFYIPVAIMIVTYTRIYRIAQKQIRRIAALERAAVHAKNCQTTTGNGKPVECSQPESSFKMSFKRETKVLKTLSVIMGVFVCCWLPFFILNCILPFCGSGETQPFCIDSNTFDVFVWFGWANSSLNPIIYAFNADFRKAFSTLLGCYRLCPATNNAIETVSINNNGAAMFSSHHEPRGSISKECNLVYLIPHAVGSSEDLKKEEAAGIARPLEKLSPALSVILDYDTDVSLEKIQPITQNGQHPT
D1 antag: human D1 dopamine receptor antagonism. 360,000 tested, 3.2% active. HEK293 TREx D1 cells, calcium flux, dopamine EC80; hits give low values. activity change, negative = inhibition, % at 10 µM; in the data active = activity change below about -30%
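HEK293 T-REx cells expressing inducible, force-coupled D1 receptor; no-wash Ca dye, 30–90 min RT. Cmpd → 180 s read at 1 Hz → EC80 DA → 180 s read.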
TRHR enhancer: TRH receptor (human) allosteric enhancement; P34981; TRHR cells, fluo-8 calcium fluorescence, EC20 TRH enhancement; enhancement, % at 2 µM; 360,000 tested, 0.66% active; in the data active = enhancement above about 30%
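TRHR-expressing cells loaded with fluo-8 calcium dye were read kinetically (ex 480/em 530) during compound addition, then stimulated with an EC20 of TRH (10 nM final). Enhancement of the Gq-mediated intracellular calcium response was scored.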
Epigenetic derep: derepresses silenced GFP reporter in murine cells. murine LDR cells, GFP reporter derepression, 30 h. Potency, µM (series often up to 53.9 µM), hits mostly activators. 280,000 tested, 0.2% active. AID 1865; active = well fitted activation curve with a large enough effect; inconclusive = small, poorly fitted or top-dose-only effect; note: nearly all actives have a fitted effect of over 60% in size
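In this reporter-derepression format, murine cells bearing a silenced integrated CMV-GFP locus incubate with test compound (30 h, 37 C), then are washed and imaged; fluorescent objects of 20–120 um count as induced cells.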
TRHR ag: TRH receptor (human) agonism. P34981. TRHR cells, calcium flux fluo-8, FDSS agonist mode. activation, % at 2 µM. 360,000 tested, 0.18% active. AID 493084
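Fluo-8-loaded TRHR cells; 10 s baseline, compound added, kinetic Ca2+ fluorescence read 1/s, agonist mode.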
D1 ag: agonists of human D1 dopamine receptor; P21728; HEK293 T-REx D1 cells, calcium flux, agonist mode; activation, % at 2 µM; 360,000 tested, 1% active
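Inducible HEK293 T-REx D1 cells, force-coupled to calcium signalling, were plated at 4000 cells/well with tetracycline and held overnight at 30 C. After no-wash calcium dye loading, compound-evoked calcium rise over 180 s flagged agonists.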
Each line names hits and unclear results; the compound was inactive in the other large screens; ! = not confirmed by another sample. Rows were chosen to be rich in hits. Some 4.6% of all compounds tested hit in one or more screens of this group. Cut-off read from the data, not from the text of the source, unless noted: active = activation above about 30%; inactive = the rest.

COc1cc(/C=C2\SC(=O)NC2=O)ccc1Oc1cnccn1	D1 antag -41
CC1S/C(=N/N=C/c2ccco2)N(Cc2ccccc2)C1=O (centres undefined)	D1 antag -40
CCc1nn2c(=O)cc(COC(=O)c3ccccc3NC(=O)COc3ccccc3C)nc2s1	none
CC(=O)Nc1ccc(Sc2ncccc2C(=O)Nc2ccc(OC(F)(F)F)cc2)cn1	D1 antag -60, D1 ag 115
O=C(c1cc(=O)c2ccccc2o1)N(Cc1ccccc1)C1CCS(=O)(=O)C1 (centres undefined)	none (no result: Epigenetic derep)
CCN1CCN(c2cc(C)c3cc(NC(=O)/C=C/c4cccc(Cl)c4)ccc3n2)CC1	D1 antag -35.7
Cc1ccc(Cl)cc1NC(=O)c1ccc(-c2nc(CSc3ccccc3)c(C)o2)cc1	none
O=C(c1ccc(F)cc1)c1cn(Cc2ccccc2)c2cc3c(cc2c1=O)OCO3	none
c1ccc2c(C[C@@H]3CNCCN3CC3CCCCC3)cccc2c1	D1 ag 116.1 (no result: Epigenetic derep)
Cc1nn(Cc2ccc(C(=O)Nc3ccccc3C(F)(F)F)o2)c(C)c1Br	D1 antag -65.1
CC(C)CC(C(=O)NCC1CCCO1)N(C(=O)Cn1nnc(-c2ccc(F)cc2)n1)c1ccccc1F (centres undefined)	none
CC(C)CCOP(=O)(c1ccc(N(C)C)cc1)C(Nc1ccccc1)c1ccc(N(C)C)cc1 (centres undefined)	none
COc1cccc(OCC(=O)Nc2nnc3n2CCS3)c1	none
COc1ccc(Nc2nnc(-c3ccc(C)c(S(N)(=O)=O)c3)c3ccccc23)cc1	none
Cc1ccc(NC(=O)c2c(C)oc3ccc(O)c(CN4CCCCCC4)c23)c(C)c1	none
O=S(=O)(NCc1cccs1)c1ccc(Br)cc1	D1 antag -33 (no result: Epigenetic derep)
O=C(COC(=O)c1cccc(S(=O)(=O)N2CCN(c3ccccc3)CC2)c1)NCc1ccco1	TRHR enhancer 35
Cc1ccc(NC(=O)Nc2cccc([N+](=O)[O-])c2)cc1F	D1 antag -57, D1 ag 32
Cc1nc(N2CCCC2)ncc1C(=O)Nc1ccccc1	none
CC(C)c1cnc2c(c1SCC(=O)N1CCCCC1)c(=O)n(C)c(=O)n2C	none
O=C(CCc1nc2ccccc2s1)NCc1ccccc1F	none
C=CCc1ccccc1OCC(O)CN1CCN(c2ccccc2OC)CC1 (centres undefined)	D1 antag -43.2
CCOc1ccc(NC(=O)Cn2nc(Cc3ccncc3)c3ccccc3c2=O)cc1	TRHR enhancer 38
O=S(=O)(c1ccc2c(c1)OCCO2)N1CCN(S(=O)(=O)c2cc(F)c(F)cc2F)CC1	none (no result: Epigenetic derep)
COc1ccc(OC)c(CNS(=O)(=O)c2c(C(=O)N3CCCCCC3)c(C)n(C)c2C)c1	none
COc1ccc(N2C(S)=C(C#N)C(=O)NC2c2ccc(OC)c(OC)c2)cc1 (centres undefined)	TRHR enhancer 30.1
CN(C)c1ccc(/C=C/c2ccc3c4ccccc4ccc3[n+]2-c2ccccc2)cc1	D1 antag -33
COc1ccc(OCC(=O)Nc2ccc(S(=O)(=O)N3CCOCC3)cc2)cc1	none
CC(CNC(=O)c1cnn(-c2ccc(F)cc2)c1-n1cccc1)c1ccccc1 (centres undefined)	none
COc1ccc(Nc2ncc3c(n2)CCN(Cc2cccc(F)c2F)C3)c(OC)c1	none
COC(=O)C(CC(=O)c1ccc(Cl)cc1)c1ccc(C(C)C)cc1 (centres undefined)	D1 antag -30
O=C(CCNC(=O)c1ccc(Br)cc1)NCC1COc2ccccc2O1 (centres undefined)	D1 antag -41 (no result: Epigenetic derep)
COc1ccccc1NC(=O)C1=C(C)Nc2nnnn2C1c1ccc(C(F)(F)F)cc1 (centres undefined)	none
COc1ccc(C2C=C(c3ccccc3)Nc3nc(NC(=O)/C=C/c4ccccc4)nn32)cc1 (centres undefined)	none
Nc1ncc(S(=O)(=O)NCc2ccc(Cl)cc2)cn1	none
O=C(CN(c1ccccn1)S(=O)(=O)c1ccccc1)Nc1ccccc1	TRHR enhancer 39
CCCCCNS(=O)(=O)c1cc2c3c(c1)CCC(=O)N3CCC2	D1 antag -30 (no result: Epigenetic derep)
CCc1ccc(C(=O)C(C)OC(=O)c2nn(C)c(=O)c3ccccc23)cc1 (centres undefined)	D1 ag 34.6 (no result: Epigenetic derep)
CCc1nnc(NC(=O)C(C)N2C(=O)C3C4C=CC(C4)C3C2=O)s1 (centres undefined)	D1 antag -43
O=C(CC1C(=O)NCCN1Cc1cccc(F)c1)NCCCN1CCCC1=O (centres undefined)	none (no result: Epigenetic derep)
CCOC(=O)N1CCN(C(=O)c2c[nH]c3ccc(S(=O)(=O)N(C)c4ccc(OCC)cc4)cc3c2=O)CC1	D1 antag -89 (no result: Epigenetic derep)
Cc1ccc(C(=O)N(CC(=O)NC2CCCC2)c2ccc3c(c2)OCCO3)s1	D1 antag -55
CCOc1ccc(NC(=O)CN(C)C(=O)c2cc(-c3cccs3)nn2-c2ccccc2)cc1OCC	D1 antag -57 (no result: Epigenetic derep)
CN(C)CCNC(=O)COc1ccc(C23CC4CC(CC(C4)C2)C3)cc1	D1 ag 33
CCn1c2c(c(=O)n3ncc(C(=O)N4CCN(c5ccc(Cl)cc5)CC4)c13)CN(Cc1ccc(OC)cc1)CC2	D1 antag -45.6
CSC1=N/C(=C\c2cccnc2)C(=O)N1c1ccccc1	D1 antag -43.2
CCCCCOC(=O)C1=C(C)NC(=O)NC1c1ccc(N(C)C)cc1 (centres undefined)	none (no result: Epigenetic derep)
COc1cccc(/C=C/C(=O)OCC(=O)NCC2CCCO2)c1 (centres undefined)	none
O=C(Nc1ccc(O)cc1)C1CC=CCC1 (centres undefined)	D1 antag -100
O=S(=O)(NCc1ccc(F)cc1)c1ccc(Br)cc1Br	D1 antag -32 (no result: Epigenetic derep)
Cc1ccc(NC2=C/C(=N/S(=O)(=O)c3cccs3)c3ccccc3C2=O)cc1C	D1 antag -45
C=CCc1cccc(/C=N/n2cnnc2)c1O	TRHR enhancer 32
CC(C)N1CCN(Cc2cccn2-c2nccs2)CC1CCO (centres undefined)	TRHR enhancer 36
CC(=O)N1CCc2c(sc3c2c(=O)n(-c2ccccc2Cl)c(=O)n3C)C1	none
CC(C)CN(CC(C)C)S(=O)(=O)N1CCC(C(=O)NCc2cccnc2)CC1	none
CCc1ccccc1NC(=O)CCn1cccn1	none

High-throughput results deposited in PubChem BioAssay by National Center for Advancing Translational Sciences (NCATS).
